This test concerns the target FKTN. Put plainly: pooled miR-30 sensor sort-seq; sequence = guide strand. The note with it: shRNA.
Consider TTTCCTGTCAATGTGTTCTTTA, for which the sensor-assay potency score (higher = more potent) was -0.407.

In turn, TAAACCTAGAGTGTGGTACTTC displayed a sensor-assay potency score (higher = more potent) of 0.175.

For the sequence TTCCAAGCTGTCTTCTACCTTC, the sensor-assay potency score (higher = more potent) was -0.104.

Sequence TATCAGATTTGTAATCTTGTAT had a sensor-assay potency score (higher = more potent) of 0.319.

Turning to ATGTCTACAAACTCAGTCCAGC, the sensor-assay potency score (higher = more potent) is -1.47.

Take TCCATCAACAGTAACTTGCTGT: the sensor-assay potency score (higher = more potent) was -0.268.

Regarding TTGACTTGTTCAAAGTTCTTAT, the sensor-assay potency score (higher = more potent) is -0.62.

For the sequence TTGCATTGTCGATACCATCCTA, the sensor-assay potency score (higher = more potent) was -0.0659.

Regarding TAGAGTGTGGTACTTCTTCTAC, the sensor-assay potency score (higher = more potent) is -0.462.

For TTTAAGTCTCAAGTGGCCGTGC, the sensor-assay potency score (higher = more potent) is 0.148.

As to TTAACTGCACGCCACTGTGTGC, the sensor-assay potency score (higher = more potent) is -1.27.

On to TAGTACAACTGAAACAGCAGAA, for which the sensor-assay potency score (higher = more potent) was 0.161.

Regarding TGCATTGTCGATACCATCCTAG, the sensor-assay potency score (higher = more potent) was -0.739.

TTTTACATCATCTTTTCCCTGG: the sensor-assay potency score (higher = more potent) is 0.348.

As to TAAATAGTGCTTGTAGTAGTAC, the sensor-assay potency score (higher = more potent) is -0.0376.

On to TGCATTGTGAAGTAGAGCCATG, for which the sensor-assay potency score (higher = more potent) was -1.03.

As to TTTTAAACAGTTATCTACCTTT, the sensor-assay potency score (higher = more potent) was 0.405.

Turning to TTTGACTTGTTCAAAGTTCTTA, the sensor-assay potency score (higher = more potent) was 0.733.

With TTGCATTGTGAAGTAGAGCCAT, the sensor-assay potency score (higher = more potent) stood at 0.152.

These data come from the OligoGym collection.
Also: reference of the scale not given here.
